Screens from PubChem.
A selection: hits, their analogues and other compounds. The true share with any hit is near 12%.
L major viab = Leishmania major promastigote growth inhibition, primary screen | Leishmania major promastigotes, resazurin fluorescence viability | inhibition, % at 10 µM | 200,000 compounds, 9% hits; in the data active means inhibition above about 50%;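 further: promastigotes grown with compound for 44 hours at 28 °C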
INS promoter inh = inhibitors of insulin promoter-driven GFP, primary screen, imaging, TRM-6 cells (human fetal islet line), eGFP reporter, cell count | reporter expression induced with tamoxifen | inhibition, % at 2 µM | 130,000 compounds, 0.9% hits | AID 1273, 2008;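 active means inhibition above the mean plus 3 SD, with well images judged a real hit on visual review, cut at about 60% in these data, passing the limit was not always enough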
KCC2 mod = KCC2 cotransporter modulators, thallium flux, primary screen, cell-based, HEK293 KCC2, FluoZin-2 fluorescence, MLSMR; Solute carrier family 12 member 5 (Homo sapiens), Q9H2X9; B-score of Tl+ flux slope (higher = more flux/activation; lower = inhibition) at 10 µM; 190,000 compounds, 2.2% hits; KCC2 cells, thallium flux FluoZin-2 fluorescence; AID 1456, 2008;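 active means thallium flux slope and its plate-corrected score both differing from the plate sample mean at a set confidence after two filtering rounds, in either direction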;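 further: slope of fluorescence scaled to starting intensity during 10 to 20 s after thallium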
Ins promoter up = insulin promoter activators in MIN6 cells, imaging, high-content screening, mouse beta cells | MIN6 insulin promoter-GFP reporter; active compounds read high | z-score at 5 µM | 190,000 compounds, 0.3% hits;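 active means z-score above 3 at 5 µM with at least 500 cells counted in the well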
WT yeast gro inh = growth inhibition of WT strain, primary screen, mitochondrial fusion inhibitor project, WT and mutant strains, chemical genetic; mitochondrial fusion phenotypic screen; inhibition, % at 10 µM; 190,000 compounds, 2.1% hits; AID 1362, 2008; in the data active means inhibition above about 58%; tested in S. cerevisiae
ROMK primary = ROMK potassium channel modulators, primary screen, cell-based, thallium flux, MLSMR library. ATP-sensitive inward rectifier potassium channel 1 (Homo sapiens), P48048. Tet-inducible ROMK, thallium flux fluorescence; actives lie on both sides. B-score at 10 µM. 130,000 compounds, 2% hits;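 active means signal ratio slope over the read window, or its plate-corrected B-score, at least 3 SD from the plate mean, either direction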;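 further: B-score of the F/F0 ratio slope over 7 to 12 s after thallium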
Target sequence (P48048 whole entry, looked up): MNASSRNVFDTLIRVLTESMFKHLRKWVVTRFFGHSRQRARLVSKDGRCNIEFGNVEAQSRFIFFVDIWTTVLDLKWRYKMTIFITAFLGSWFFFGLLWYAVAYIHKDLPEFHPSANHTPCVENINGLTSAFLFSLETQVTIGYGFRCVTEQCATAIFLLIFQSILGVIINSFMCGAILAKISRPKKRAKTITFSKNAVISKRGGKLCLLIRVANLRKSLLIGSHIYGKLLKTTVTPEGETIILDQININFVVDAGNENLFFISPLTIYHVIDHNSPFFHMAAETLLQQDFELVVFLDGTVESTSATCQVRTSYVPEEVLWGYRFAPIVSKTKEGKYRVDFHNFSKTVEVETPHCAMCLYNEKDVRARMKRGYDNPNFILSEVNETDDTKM
The depositor's hits bear a star; ? = inconclusive; . = no result shown.

SMILES	L major viab	INS promoter inh	KCC2 mod	Ins promoter up	WT yeast gro inh	ROMK primary
COc1ccc(Nc2nc(N3CCCCC3)c3ccccc3n2)cc1	100*	-10	.	-1.9	75*	.
COc1ccc(Cn2nnnc2C(c2cc(OC)ccc2OC)N2CCC(C(N)=O)CC2)cc1 (centres undefined)	-1	25	0.84	0.45	11	-0.044
CCOC(=O)C1=C(C)Nc2sc(C(=O)c3ccc(C)cc3)c(N)c2C1c1ccc(C(=O)OC)cc1 (centres undefined)	81*	18	-0.92	-0.42	32	.
O=C(N/N=C/c1ccc(-c2ccccc2[N+](=O)[O-])o1)[C@H]1C[C@@H]1c1ccccc1	90*	37	-0.82	-0.13	39	.
CCCN(Cc1ccccc1)C(=S)Nc1ccc(OCC)cc1	0	5	0.38	-0.16	37	-0.14
Cc1ccccc1C(=O)NN(C)c1nc2ccccc2nc1C(F)(F)F	-5	-7	.	.	-3	.
COc1ccc(C(=O)NCC(=O)NCC(c2ccco2)N(C)C)cc1OC (centres undefined)	1	.	0.6	-0.43	2	.
COc1cccc(/C=C(/C(=O)OCC(=O)NC2CCCC(C)C2C)c2ccccc2)c1 (centres undefined)	96*	-5	-1.8	-0.73	34	-0.65
COc1ccccc1NC(=S)NCCC(c1ccccc1)c1ccccc1	19	.	-0.28	-0.51	71*	0.062
Cc1ccc(C2CCN(C(=S)NC3CCCCC3)C2)cc1 (centres undefined)	2	.	-0.65	0.06	66*	-1.7
CCN(CC)CCCOC(=O)C1(c2ccccc2)CCCC1	99*	7	0.1	0.39	1	-0.071
O=C(Cn1cc2c(n1)CCCCC2)N1CCc2ccccc21	-5	.	-1.4	0.62	-2	.
CCOC(=O)c1ccc(NC(=O)C2C3C=CC(C3)C2C(=O)O)cc1 (centres undefined)	-4	.	-0.28	0.38	9	.
Cc1ccccc1OCCCC(=O)Nc1ccccc1C(F)(F)F	-3	7	0.025	.	1	.
Cc1nn(-c2ccccc2)c(N2CCCC2)c1/C=N/NC(=S)Nc1cc(C(F)(F)F)ccc1Cl	10	.	0.38	-0.38	-12	.
O=C(CSc1nnc(CN2CCCCC2)n1-c1ccccc1)c1ccc2c(c1)OCO2	-7	.	-0.46	1	34	.
O=C(Nc1nc(-c2ccccn2)cs1)C12CC3CC(CC(O)(C3)C1)C2	33	.	-0.5	-0.44	6	-0.58
CNC(=O)CSc1nnc(-c2ccncc2)n1Cc1ccccc1	2	.	.	0.38	-7	0.68
Cc1[nH]n(-c2ccc(Cl)cc2)c(=O)c1C=NC12CN3CN(CN(C3)C1)C2	8	.	1.1	0.31	7	0.094
O=c1[nH]nc(SCc2nnc(-c3cccc(Cl)c3)o2)n1C1CCCCC1	.	.	-1.2	0.11	.	-0.058
Cc1nn(-c2ccc([N+](=O)[O-])cc2)c2c1C(c1ccc(OC(F)F)cc1)N1C(=N2)C(=O)Nc2ccccc21 (centres undefined)	68*	53	-0.25	-2.7	2	1.2
O=C(Oc1ccc(N(Cc2cccs2)C2=NS(=O)(=O)c3ccccc32)cc1)c1ccccc1Cl	6	?	-0.84	-0.09	-7	-0.92
Cc1cccc2cc3c(N)c(C(=O)N4CCc5ccccc54)sc3nc12	0	-233	0.19	4.4*	25	-0.14
Cc1ccc2oc(=O)n(CCCOc3ccccc3C)c2c1	0	.	0.02	0.27	64*	-0.71
O=c1oc2c(CN3CCCCC3)c(O)ccc2cc1-c1nc2ccccc2[nH]1	.	.	.	3.6*	.	.
SMILES	L major viab	INS promoter inh	KCC2 mod	Ins promoter up	WT yeast gro inh	ROMK primary
Cc1ccccc1-c1nn(-c2ccc(F)cc2F)cc1CNCCCN(C)C	100*	.	2.1	-0.42	14	-0.99
CC1CCCC(NC(=O)CSC2CCCCC2)C1C (centres undefined)	5	-30	-1.7	-0.63	-6	-0.54
CCCn1c(SCC(=O)c2ccc3c(c2)OCCO3)n[nH]c1=O	-5	-20	0.86	0.89	-7	0.54
CCN(CC)S(=O)(=O)c1cc(NC(=O)C(C)N(C)CC(=O)Nc2c(C)cccc2C)ccc1C (centres undefined)	68*	-67	-1.6	-0.84	-11	.
CN1CCCN(Cc2nc(-c3cccc(C(F)(F)F)c3)no2)CC1	99*	.	0.56	-1.4	11	1.5
COc1cccc(CN2CCNC(=O)C2CC(=O)NCCc2nc(C)c(C)s2)c1OC (centres undefined)	-3	52	0.18	0.09	2	-0.26
Cc1cccc(C2(c3cccc(C)c3)CC2C(=O)Nc2ccc([N+](=O)[O-])cc2O)c1 (centres undefined)	99*	10	-0.65	0.18	92*	.
C1=CC2CC1CC2CN1CCN(Cc2ccccc2)CC1 (centres undefined)	95*	.	0.093	-1	-15	0.0028
CCOc1cc(NC(=O)c2ccco2)c(OCC)cc1NC(=O)Cc1cccc(OC)c1	63*	5	.	-0.38	9	.
COc1ccc(OC)c(NC(=O)CCN2CCN(c3ccccc3F)CC2)c1	0	-30	-1.1	0.24	-4	.
O=C(C1CC1)N1CCN=C1SCc1cccc(C(F)(F)F)c1	2	.	.	0.51	5	.
CCOC(=O)CNC(=S)N(Cc1cccs1)C1CCCCC1	2	-34	0.83	.	15	0
COc1cccc(CC2(CO)CCCN(Cc3ccccc3-c3ccco3)C2)c1 (centres undefined)	8	.	-0.55	-1.9	19	-1.7
CC(=O)N1CCN(Cc2nc3scc(-c4ccccc4)c3c(=O)[nH]2)CC1	-10	25	0.75	0.51	10	-0.064
O=C(NC1CCCCC1)C(c1cccs1)N(C(=O)Cc1c[nH]c2ccccc12)c1ccc(F)cc1 (centres undefined)	75*	.	-0.21	2.6	57	1.3
CN(CCCNC(=O)COc1cc(=O)n(C)c2ccccc12)Cc1ccccc1	-4	.	0.68	-0.49	-10	0.96
Cc1ccn2c(Nc3ccccc3C)c(-c3ccncc3)nc2c1	86*	38	0.1	0.44	-13	-0.56
Cc1ccc(S(=O)(=O)N2CCN(C3CCN(Cc4ccccc4)CC3)CC2)cc1	98*	.	-1.6	-0.69	6	-1
Cc1ccc(C(C)C)c(OCc2ccc(C(=O)N/N=C/c3ccc(O)cc3O)cc2)c1	100*	.	-0.076	-4.6	61*	.
Cc1cc(C)c(NC(=O)/C(=C/c2ccccc2)c2ccccc2)c(C)c1	98*	-22	-3.5	-0.04	15	-0.28
Cc1cc(C(=O)CN2CCCC2)c(C)n1-c1ccc(Cl)cc1	53*	.	-0.35	-0.45	1	-0.13
Cc1ccc(N(CC(O)Cn2c3ccccc3c3ccccc32)S(C)(=O)=O)c(C)c1 (centres undefined)	-3	-37	0.46	0.4	67*	.
CC(C)CCNC(=O)c1ccc2nc[nH]c2c1	-4	42	.	-1.2	4	-0.13
Clc1cccc(-c2ccc(CNCCCN3CCOCC3)o2)c1	77*	.	-0.0027	-0.34	19	-3.3
CC1CCN(c2ccc(NC(=S)NC(=O)c3ccc(-c4cccc([N+](=O)[O-])c4)o3)cc2)CC1	47	49	0.36	0.88	6	1.6
